From PubChem
Rows were chosen to be rich in hits. Some 11% of all compounds tested hit in one or more screens of this group.
Pf growth 48h = Primary qHTS for delayed death inhibitors of the malarial parasite plastid, 48 hour incubation. P. falciparum luciferase growth in erythrocytes, 48 h. Potency, µM (highest dose often 28.7 µM), most hits filed as inhibitors. hit rate 5.9% among 310,000. AID 504832, 2011
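A one-generation exposure of luciferase-tagged malaria parasites in RPMI 1640/Albumax erythrocyte culture, 37 C and 5% CO2. Inhibition is inferred from decreased luminescence after adding detection reagent.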
AMA1-RON2 inh = qHTS for Inhibitors of AMA1-RON; Towards Development of Antimalarial Drug Lead: Primary Screen; Plasmodium falciparum AMA1 (3D7) - RON2 peptide interaction; AlphaScreen AMA1-biotinylated RON2 peptide binding; Potency, µM (series often up to 58.2 µM), usual class: inhibitors; hit rate 0.2% among 360,000; AID 720542, 2013; note: nearly all actives have a fitted effect of over 45% in size
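AMA1 (3D7) with his tag at 25 nM final met compounds first, then biotinylated RON2 peptide at 25 nM; detection used donor plus acceptor beads, 10 µg/mL apiece, read by AlphaScreen after 30 min at room temperature.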
Pf growth 96h = Primary qHTS for delayed death inhibitors of the malarial parasite plastid, 96 hour incubation; P. falciparum luciferase reporter growth, 96 h; Potency, µM (series often up to 28.7 µM), hits mostly inhibitors; hit rate 6.9% among 320,000
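Plates of compound plus infected erythrocytes (2% hematocrit, 0.05% parasitemia final) incubate 96 hours, 37 C, 5% CO2. Detection reagent added; reduced luminescence from the parasites' luciferase reporter flags inhibition.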
HCV inhibitor = qHTS Assay for Inhibitors of Hepatitis C Virus (HCV). Potency, µM (highest dose often 41.8 µM), hits mostly inhibitors. Huh7.5.1 HCVcc-Cre infection, luciferase reporter, 44 h. hit rate 3.4% among 340,000
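After 44 h co-culture of compound, cells and HCVcc-Cre (~0.5 moi), substrate is added for 15 min at room temperature and luciferase measured over 15 sec. Cells were seeded at 1,000/well and pre-cultured 4 h.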
Each line names hits and unclear results; the compound was inactive in the other large screens; ! = repeats disagree. Calls come from the whole dose curve; as a rule, active = well fitted curve in the direction sought with a large enough effect; inconclusive = small, poorly fitted or top-dose-only effect, or another doubt; inactive = no such curve, though single readings can be large; an effect the other way counts as inactive or inconclusive.

C[C@H]1CN([C@@H](C)CO)C(=O)c2cc(Br)cnc2O[C@@H]1CN(C)C(=O)C1CCC1	none (no result: Pf growth 48h, Pf growth 96h, HCV inhibitor)
O=[N+]([O-])c1cc([N+](=O)[O-])c2nonc2c1Nc1ccccc1O	Pf growth 48h inconclusive, Pf growth 96h 2.3µM
Cc1cc(C)c2nc(Nc3nc(-c4ccccc4)cc(=O)[nH]3)nc(C)c2c1	Pf growth 48h 1.7µM, Pf growth 96h 3.7µM, HCV inhibitor inconclusive
CSc1nc(-c2ccccc2)nn1C(=O)c1ccc(Cl)cc1	Pf growth 96h inconclusive
CC(C)c1nc(SCC(=O)N2CCCc3ccccc32)c2c(=O)n(C)c(=O)n(C)c2n1	Pf growth 48h inconclusive, Pf growth 96h inconclusive, HCV inhibitor 10µM
Cc1ccc(N(C)S(=O)(=O)c2cccc(C(=O)OCC(=O)N(C)Cc3ccccc3)c2)cc1	none (no result: Pf growth 48h, Pf growth 96h, HCV inhibitor)
COc1ccccc1NC(=O)C(C)Sc1nnnn1C (centres undefined)	Pf growth 96h 11.7µM
FC(F)(F)c1cnc(NNC(=S)Nc2ccc(Cl)cc2)c(Cl)c1	Pf growth 48h inconclusive, Pf growth 96h 7.38µM, HCV inhibitor inconclusive
Oc1ccc(Cl)cc1Sc1cc(Cl)ccc1O	Pf growth 48h inconclusive, Pf growth 96h 13µM, HCV inhibitor inconclusive
N=c1c2c(ncn1Cc1ccco1)Oc1cc(O)ccc1C2c1ccccc1 (centres undefined)	Pf growth 48h 11.7µM, Pf growth 96h inconclusive, HCV inhibitor inconclusive
O=C(COC(=O)c1ccccc1O)Nc1cccc2ccccc12	none
COc1ccc(OC)c2[nH]c(=O)c(CCNC(=O)c3cc4ccccc4o3)cc12	Pf growth 48h 8.3µM, Pf growth 96h 5.2µM, HCV inhibitor inconclusive
CCOc1ccc(-n2c(C)cc(/C=C3/C(=N)N4C(=NC3=O)SN=C4S(C)(=O)=O)c2C)cc1	Pf growth 48h inconclusive, Pf growth 96h 8.28µM
CC(C)Oc1ccc(CNC(=O)Cn2ccc3cc(S(=O)(=O)N4CCCC4)ccc32)cc1	Pf growth 96h inconclusive
COc1ccc(-c2[nH]ncc2CN(CCO)Cc2cccs2)c(F)c1	Pf growth 96h inconclusive
O=c1cc2c(nn1Cc1ccccc1)-c1ccccc1CC2	Pf growth 48h inconclusive, Pf growth 96h inconclusive
O=[N+]([O-])c1ccc(N/N=C/c2sc(N3CCOCC3)nc2-c2ccccc2)c(S(=O)(=O)Nc2ccccc2Cl)c1	Pf growth 48h 1.5µM, Pf growth 96h inconclusive, HCV inhibitor 3.5µM
COc1ccc(NC(=O)C2Cc3ccccc3CN2C(=O)c2ccccc2)cn1 (centres undefined)	Pf growth 96h inconclusive (no result: Pf growth 48h)
CCS(=O)(=O)c1ccc(C(=O)Nc2ccccc2OC)c(Cl)c1Cl	none
O=C(CN1C(=O)NC2(CCCC2)C1=O)Nc1cc(S(=O)(=O)N2CCOCC2)ccc1OCC(F)(F)F	none
O=C(N/N=C/c1ccc([N+](=O)[O-])s1)c1ccccc1Br	Pf growth 48h inconclusive, Pf growth 96h 1.7µM, HCV inhibitor 11µM
N#Cc1ccc(N)cc1OCCCN1CCCCC1	none (no result: Pf growth 48h, Pf growth 96h)
CCOc1cc(NCc2ccccc2)c2ncn(C(C)C)c2c1	AMA1-RON2 inh 25.1µM, HCV inhibitor 2.51µM (no result: Pf growth 48h, Pf growth 96h)
O=C(CSc1ccc([N+](=O)[O-])cn1)Nc1cc(C(F)(F)F)ccc1N1CCOCC1	Pf growth 48h 5.2µM (no result: HCV inhibitor)
CCCCN1CN(Cc2ccccc2)CNC1=S	Pf growth 96h 9.3µM
Cc1cc(N2CCOCC2)nc2ccc(NC(=S)NCCC(C)C)cc12	HCV inhibitor 10µM
O=C(Nc1cccc(Cl)c1)c1ccccc1NC(=O)C1CCCCC1C(=O)O (centres undefined)	none
Cc1cccc(OCC(=O)Nc2cc(Cl)ccc2-n2cncn2)c1C	Pf growth 48h inconclusive, Pf growth 96h inconclusive, HCV inhibitor inconclusive
O=C(C1=C[C@H](c2coc3ccccc3c2=O)C[C@H](OCc2ccc(CO)cc2)O1)N1CCN(Cc2ccc3c(c2)OCO3)CC1	Pf growth 48h 1.5µM, Pf growth 96h 1.3µM
CC(C)NC(=O)NC(=O)COC(=O)Cc1c(F)cccc1Cl	none
Brc1ccc(-c2cnnc(N3CCCC3)n2)cc1	Pf growth 48h 3.3µM, Pf growth 96h inconclusive
Cc1ccc(S(=O)(=O)N2CCN(C(=O)COC(=O)C3(C)CC3(Cl)Cl)CC2)c(C)c1 (centres undefined)	Pf growth 48h 10.4µM, Pf growth 96h inconclusive, HCV inhibitor inconclusive
O=C(N/N=C/c1ccccn1)NC12CC3CC(CC(C3)C1)C2	none
CCc1cc(C(=O)N=Nc2c(O)[nH]c3c(Br)cc(Br)cc23)c2ccccc2n1	Pf growth 96h 4.65µM
